Results: ChEMBL document CHEMBL1961873, “Compounds: GSK PKIS; Assays: Nanosyn kinase panel” (2012)

How the values were obtained:
[1] = biological target: Protein kinase C gamma type (Homo sapiens) (UniProt P05129); settings: at 1 µM;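 further: each value is an averaged percent inhibition of the enzyme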
[2] = biological target: T1, Protein kinase C iota type (Homo sapiens) (UniProt P41743); settings: at 0.1 µM
T1 sequence (whole entry): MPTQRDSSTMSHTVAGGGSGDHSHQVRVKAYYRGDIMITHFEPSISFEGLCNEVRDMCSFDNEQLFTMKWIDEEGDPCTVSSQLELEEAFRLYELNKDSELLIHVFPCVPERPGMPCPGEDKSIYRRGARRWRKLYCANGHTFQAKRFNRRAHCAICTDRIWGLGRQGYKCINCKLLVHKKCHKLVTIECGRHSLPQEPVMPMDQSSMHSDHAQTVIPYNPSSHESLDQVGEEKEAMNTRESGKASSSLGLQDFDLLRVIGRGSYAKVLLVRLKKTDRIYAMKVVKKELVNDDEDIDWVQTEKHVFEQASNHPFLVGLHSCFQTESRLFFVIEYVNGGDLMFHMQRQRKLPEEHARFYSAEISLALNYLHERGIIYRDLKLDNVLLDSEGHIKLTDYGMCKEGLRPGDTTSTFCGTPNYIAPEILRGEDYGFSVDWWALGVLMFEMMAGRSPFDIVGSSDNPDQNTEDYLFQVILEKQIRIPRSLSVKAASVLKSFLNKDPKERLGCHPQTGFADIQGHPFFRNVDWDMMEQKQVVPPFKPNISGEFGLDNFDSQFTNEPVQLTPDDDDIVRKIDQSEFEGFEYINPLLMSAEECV

[3] = biological target: T1, Protein kinase C iota type (Homo sapiens); settings: at 1 µM
[4] = biological target: Protein kinase C theta type (Homo sapiens) (UniProt Q04759); settings: at 0.1 µM
[5] = biological target: Protein kinase C theta type (Homo sapiens) (UniProt Q04759); settings: at 1 µM
[6] = biological target: Protein kinase C beta type (Homo sapiens) (UniProt P05771); settings: at 0.1 µM
[7] = biological target: Protein kinase C beta type (Homo sapiens) (UniProt P05771); settings: at 1 µM
[8] = biological target: T2, Serine/threonine-protein kinase D1 (Homo sapiens) (UniProt Q15139); settings: at 0.1 µM
T2 sequence (whole entry): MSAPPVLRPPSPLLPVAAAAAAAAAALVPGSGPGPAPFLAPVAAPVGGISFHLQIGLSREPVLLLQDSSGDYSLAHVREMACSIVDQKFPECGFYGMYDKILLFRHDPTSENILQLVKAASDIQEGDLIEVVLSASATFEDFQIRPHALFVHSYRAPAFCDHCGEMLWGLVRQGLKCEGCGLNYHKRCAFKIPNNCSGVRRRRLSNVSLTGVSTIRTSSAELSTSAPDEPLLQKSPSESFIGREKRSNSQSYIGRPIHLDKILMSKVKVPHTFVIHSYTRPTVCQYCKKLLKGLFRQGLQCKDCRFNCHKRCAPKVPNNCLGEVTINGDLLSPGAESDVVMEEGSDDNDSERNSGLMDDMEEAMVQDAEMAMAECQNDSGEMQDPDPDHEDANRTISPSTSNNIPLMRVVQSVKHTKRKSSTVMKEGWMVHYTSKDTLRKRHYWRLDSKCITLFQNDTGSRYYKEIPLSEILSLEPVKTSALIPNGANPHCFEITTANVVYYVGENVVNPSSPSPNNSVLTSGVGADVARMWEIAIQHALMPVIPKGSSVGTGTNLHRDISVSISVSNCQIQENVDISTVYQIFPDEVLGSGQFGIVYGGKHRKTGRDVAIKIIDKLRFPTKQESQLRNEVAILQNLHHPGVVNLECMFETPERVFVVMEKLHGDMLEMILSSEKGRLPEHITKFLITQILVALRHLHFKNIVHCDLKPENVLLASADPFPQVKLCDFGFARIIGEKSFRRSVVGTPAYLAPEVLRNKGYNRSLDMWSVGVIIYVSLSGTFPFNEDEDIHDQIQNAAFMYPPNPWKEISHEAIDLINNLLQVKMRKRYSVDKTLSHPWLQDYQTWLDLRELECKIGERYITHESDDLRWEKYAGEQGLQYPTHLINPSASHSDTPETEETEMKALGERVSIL

[9] = biological target: T2, Serine/threonine-protein kinase D1 (Homo sapiens); settings: at 1 µM
[10] = biological target: T3, Serine/threonine-protein kinase D2 (Homo sapiens) (UniProt Q9BZL6); settings: at 0.1 µM;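 further: reported percent inhibition values are means, part of the GSK PKIS kinase panel screen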
T3 sequence (whole entry): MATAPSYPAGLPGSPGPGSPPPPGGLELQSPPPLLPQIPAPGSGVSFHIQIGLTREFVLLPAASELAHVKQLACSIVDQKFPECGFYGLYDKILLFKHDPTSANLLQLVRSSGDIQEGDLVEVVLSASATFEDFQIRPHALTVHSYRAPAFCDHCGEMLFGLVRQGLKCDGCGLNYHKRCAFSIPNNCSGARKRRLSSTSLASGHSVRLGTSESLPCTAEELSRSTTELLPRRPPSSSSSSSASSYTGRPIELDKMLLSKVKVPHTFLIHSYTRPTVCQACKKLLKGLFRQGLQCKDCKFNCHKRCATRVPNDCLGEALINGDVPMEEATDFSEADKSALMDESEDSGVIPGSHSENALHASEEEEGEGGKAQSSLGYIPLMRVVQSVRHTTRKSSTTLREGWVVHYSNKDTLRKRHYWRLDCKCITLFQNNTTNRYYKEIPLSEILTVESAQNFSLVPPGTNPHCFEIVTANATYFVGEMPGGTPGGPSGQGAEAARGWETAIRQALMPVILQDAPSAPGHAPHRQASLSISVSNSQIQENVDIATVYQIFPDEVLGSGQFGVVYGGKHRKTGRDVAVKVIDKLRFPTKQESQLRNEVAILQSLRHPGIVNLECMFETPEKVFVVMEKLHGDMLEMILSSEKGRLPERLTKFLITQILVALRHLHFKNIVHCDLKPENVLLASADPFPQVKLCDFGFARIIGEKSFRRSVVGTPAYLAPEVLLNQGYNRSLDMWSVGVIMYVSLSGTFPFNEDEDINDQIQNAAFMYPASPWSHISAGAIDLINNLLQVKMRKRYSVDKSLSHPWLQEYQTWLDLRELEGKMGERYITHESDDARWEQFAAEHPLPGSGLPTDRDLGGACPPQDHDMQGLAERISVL

Protein kinase C beta type (Homo sapiens), sequence (P05771 2-671 limits assumed): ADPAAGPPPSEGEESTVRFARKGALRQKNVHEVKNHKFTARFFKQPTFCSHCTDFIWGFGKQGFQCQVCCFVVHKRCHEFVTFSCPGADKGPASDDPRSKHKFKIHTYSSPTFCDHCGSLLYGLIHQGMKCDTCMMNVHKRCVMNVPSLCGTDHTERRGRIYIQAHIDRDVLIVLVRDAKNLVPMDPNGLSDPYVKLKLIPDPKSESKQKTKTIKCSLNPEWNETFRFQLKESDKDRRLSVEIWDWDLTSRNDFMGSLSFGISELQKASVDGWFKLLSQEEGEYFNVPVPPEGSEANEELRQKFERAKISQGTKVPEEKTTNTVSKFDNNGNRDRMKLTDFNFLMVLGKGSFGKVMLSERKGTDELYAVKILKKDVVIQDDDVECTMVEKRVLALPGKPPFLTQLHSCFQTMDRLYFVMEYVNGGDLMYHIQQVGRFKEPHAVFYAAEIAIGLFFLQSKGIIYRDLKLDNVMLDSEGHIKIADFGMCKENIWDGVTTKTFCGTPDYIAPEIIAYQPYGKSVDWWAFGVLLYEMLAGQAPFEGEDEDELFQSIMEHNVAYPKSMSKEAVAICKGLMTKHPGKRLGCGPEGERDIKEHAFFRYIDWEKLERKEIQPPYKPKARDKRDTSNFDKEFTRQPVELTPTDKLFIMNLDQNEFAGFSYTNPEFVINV
Protein kinase C theta type (Homo sapiens), sequence (Q04759 whole entry, looked up): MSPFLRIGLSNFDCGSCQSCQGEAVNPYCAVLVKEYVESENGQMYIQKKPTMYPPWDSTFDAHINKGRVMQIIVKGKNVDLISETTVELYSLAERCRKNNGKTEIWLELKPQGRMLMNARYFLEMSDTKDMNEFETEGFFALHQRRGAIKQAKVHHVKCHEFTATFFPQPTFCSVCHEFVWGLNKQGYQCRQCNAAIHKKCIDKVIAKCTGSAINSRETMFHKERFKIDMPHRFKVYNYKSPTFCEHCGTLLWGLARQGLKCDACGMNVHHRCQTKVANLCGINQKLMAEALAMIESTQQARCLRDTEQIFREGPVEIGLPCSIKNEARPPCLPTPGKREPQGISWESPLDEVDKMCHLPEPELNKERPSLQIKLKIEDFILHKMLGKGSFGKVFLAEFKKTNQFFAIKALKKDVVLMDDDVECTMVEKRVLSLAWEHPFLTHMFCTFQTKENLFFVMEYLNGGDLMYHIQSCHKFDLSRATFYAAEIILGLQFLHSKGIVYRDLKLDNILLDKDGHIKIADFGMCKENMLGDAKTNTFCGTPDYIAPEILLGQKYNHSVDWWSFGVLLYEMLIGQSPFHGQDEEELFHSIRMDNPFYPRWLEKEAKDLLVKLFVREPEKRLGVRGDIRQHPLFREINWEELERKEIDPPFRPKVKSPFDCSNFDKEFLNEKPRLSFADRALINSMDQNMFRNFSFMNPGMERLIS

Row | SMILES | inhibition [1] [%] | inhibition [2] [%] | inhibition [3] [%] | inhibition [4] [%] | inhibition [5] [%] | inhibition [6] [%] | inhibition [7] [%] | inhibition [8] [%] | inhibition [9] [%] | inhibition [10] [%]
1 | CC(C)(CO)CNC(=O)c1ccc2c(c1)/C(=N/Nc1ccc(S(N)(=O)=O)cc1)C(=O)N2 | 3.43 | -0.53 | -0.82 | 0.56 | 0.9 | 0.36 | 1.12 | 0.49 | 13.9 | 0.9
2 | c1ccc(COc2ccc(Nc3ncnc4ccc(-c5ccco5)cc34)cc2)cc1 | 0.84 | -1.29 | -0.86 | -2.6 | -0.62 | 0.49 | 0.58 | 1.25 | 0.71 | 3.12
3 | CCN(CC)S(=O)(=O)c1ccc(OC)c(Nc2ncc(-c3ccccc3)o2)c1 | 3.98 | 0.63 | -0.91 | 1.36 | 1.38 | 0.23 | 1.41 | 1.66 | 0.39 | 0.75
4 | COc1ccc(-c2cc(-c3c[nH]nc3-c3ccccn3)ccn2)cc1 | 1.71 | 1.68 | 0.87 | 2.82 | 5.05 | 0.62 | 1.96 | 8.14 | 37.8 | 9.14
5 | Clc1ccc(-c2nn3ncccc3c2-c2ccnc(Nc3ccccc3)n2)cc1 | -1.39 | 0.23 | 0.46 | 0.91 | -0.72 | -0.06 | 3.99 | 1.65 | 2.76 | 1.23
6 | CCOc1ccc2c(-c3ccnc(Nc4cccc(C(F)(F)F)c4)n3)cnn2n1 | 2.94 | 1.45 | 0.72 | 0.84 | 0.7 | 0.45 | 0.29 | 3.34 | 3.21 | 3.62
7 | NS(=O)(=O)c1ccc(N/N=C2\C(=O)Nc3ccc4ncccc4c32)cc1 | 11.8 | -0.86 | 1.52 | 2.1 | 11.8 | 1.28 | 3.78 | 12.6 | 62.2 | 9.02
8 | Fc1ccc(-c2cc(-c3c[nH]nc3-c3ccccn3)ccn2)cc1 | 1.87 | 2.53 | 0.58 | 3.15 | 5.06 | 1.48 | 1.07 | 4.79 | 26.9 | 6.43
9 | O=C(O[C@H]1CN[C@H](C#Cc2cc3ncnc(Nc4ccc(Cc5ccccc5)cc4)c3s2)C1)N1CCOCC1 | 3.28 | 2.08 | 2.38 | 1.84 | 2.2 | 2.68 | 4.05 | 2.54 | 3.43 | 3.17
10 | CC(C)COC(=O)c1ccc2c(c1)/C(=C/Nc1ccc(S(N)(=O)=O)cc1)C(=O)N2 | 9.06 | -0.44 | 1.73 | 2.36 | 7.78 | 3.37 | 6.47 | 4.18 | 56 | 4.41
11 | CC(=O)Nc1cccc(C#Cc2cncnc2Nc2ccc(OCc3cccc(F)c3)c(Cl)c2)c1 | 3.97 | 0.27 | 2.04 | 0.62 | -0.6 | 1.6 | 0.79 | 1.8 | 2.69 | 1.88
12 | CS(=O)(=O)CCNCc1coc(-c2ccc3ncnc(Nc4ccc(OCc5ccccc5)cc4)c3c2)c1 | 4.91 | 1.33 | 0.97 | 1.31 | 1.25 | -0.17 | 1.35 | 1.97 | 2.95 | 2.53
13 | CCN1CCC(CC(=O)Nc2n[nH]c3nnc(-c4cccc(F)c4F)cc23)CC1 | 1.09 | 0.63 | 1.36 | 0.68 | 1.31 | 0.16 | 0.85 | 0.72 | 1.85 | 2.45
14 | N#Cc1c(NC(=O)c2ccc(F)cc2)sc2c1CCCC2 | 0.62 | -0.52 | -1.26 | 0.53 | -0.01 | 1.04 | 0.69 | 1.57 | 2.87 | 3.3
15 | Fc1ccc(-c2nn3ncccc3c2-c2ccnc(Nc3ccc4c(c3)OCCO4)n2)cc1 | 7.86 | 0.67 | 3.27 | 1.22 | 3.8 | 3.86 | 20.1 | 4.89 | 36.5 | 8.87
16 | COc1cc2c(cc1Nc1nc(Nc3ccsc3C(N)=O)c3cc[nH]c3n1)N(C(=O)CN(C)C)CCC2(C)C | 44 | 2.68 | 5.01 | 4.59 | 16.2 | 3.45 | 15 | 11.2 | 58.5 | 17.5
